According to PubChem BioAssay AID488969 (Vanderbilt High Throughput Screening Facility, 2010):
The full ranking holds about 110,000 compounds; the median of “z-score” is about -0.1, and the highest 2% start at about 2. For the sample, the highest values were picked, then their nearest neighbours and some compounds at random. The source made the active and inactive calls.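 Rule for the calls: active = z-score in the third read window above 3 or below -3; inactive = the rest.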

target: Metabotropic glutamate receptor 8 (Rattus norvegicus) (UniProt P70579); test: mGluR8 Gi/Go-coupled signaling modulation – cell-based, rat, thallium flux, HTS, primary screen (AID 488969); conditions: HEK293 rat mGluR8, GIRK (G protein-gated inwardly rectifying potassium channel) thallium flux, FluoZin2; at 10 µM; stronger effect = higher value; submaximal glutamate (EC20) added with thallium
Sequence (P70579 whole entry, looked up): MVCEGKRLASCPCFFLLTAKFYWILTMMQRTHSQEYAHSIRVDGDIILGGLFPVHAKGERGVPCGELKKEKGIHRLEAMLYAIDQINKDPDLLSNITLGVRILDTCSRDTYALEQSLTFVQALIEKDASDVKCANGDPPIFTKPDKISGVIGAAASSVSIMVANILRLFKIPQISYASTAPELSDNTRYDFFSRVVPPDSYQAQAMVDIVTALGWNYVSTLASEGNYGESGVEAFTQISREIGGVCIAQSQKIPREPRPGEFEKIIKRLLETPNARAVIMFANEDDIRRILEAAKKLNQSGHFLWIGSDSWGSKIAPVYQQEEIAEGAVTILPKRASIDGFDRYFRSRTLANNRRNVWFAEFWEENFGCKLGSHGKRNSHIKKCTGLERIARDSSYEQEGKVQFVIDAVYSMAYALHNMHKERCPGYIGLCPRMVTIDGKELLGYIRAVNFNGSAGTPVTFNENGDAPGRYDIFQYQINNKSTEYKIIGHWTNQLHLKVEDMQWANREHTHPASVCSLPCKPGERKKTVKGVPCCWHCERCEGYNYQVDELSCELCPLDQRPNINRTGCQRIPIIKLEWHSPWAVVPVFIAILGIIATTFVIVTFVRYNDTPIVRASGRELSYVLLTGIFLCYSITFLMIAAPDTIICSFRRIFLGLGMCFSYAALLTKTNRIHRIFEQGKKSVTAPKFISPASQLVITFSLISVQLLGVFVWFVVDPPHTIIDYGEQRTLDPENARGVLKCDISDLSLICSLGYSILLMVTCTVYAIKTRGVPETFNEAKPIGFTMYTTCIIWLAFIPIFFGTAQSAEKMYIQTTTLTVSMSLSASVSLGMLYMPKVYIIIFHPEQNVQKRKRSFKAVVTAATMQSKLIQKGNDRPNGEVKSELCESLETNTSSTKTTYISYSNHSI

SMILES | z-score
COC(=O)c1ccccc1NC(=O)CN(c1ccccc1)S(=O)(=O)N(C)C | -1.07
CC(C)(C)NC(=O)C1CCCN(S(=O)(=O)c2cccc3cccnc23)C1 (stereo not given) | -0.133
Cc1ccccc1C(=O)NC(=S)Nc1ccccc1C(F)(F)F | 1.41
Nc1nc2n(n1)C(c1cccs1)CC(c1ccc(F)cc1)N2 (stereo not given) | 6.13 (active)
CN1CCN(C(=O)CN(c2cccc(Cl)c2)S(=O)(=O)c2ccccc2)CC1 | -0.681
CCN(CC)C(=S)NC(=O)c1ccc(Cl)cc1Cl | 2.95
Cc1cc2cc(OCC(=O)O)ccc2n1C | 0.494
CCOC(=O)c1sc(NC(=O)CN2CCCC2)c(C(=O)OCC)c1C | -0.225
CCCN1CNC(=S)N(CC2CCCO2)C1 (stereo not given) | 0.136
O=C(COc1ccc(Cl)cc1)Nc1nnc(-c2ccc3c(c2)CCCC3)o1 | -0.441
CC1(C(=O)N2CC3(CC(c4ccccc4)=NO3)C[C@H]2C(=O)NCC(N)=O)CC1 (stereo not given in full) | -0.0396
Cc1ccc(CNC(=O)c2ccccc2NS(C)(=O)=O)cc1 | -0.309
Cc1ccccc1-n1c(-c2csc3ccccc23)n[nH]c1=S | 0.627
Cc1cccc2sc(NC(=O)C3CCCO3)nc12 (stereo not given) | -0.212
O=C(Cc1c(F)cccc1Cl)c1ccc(O)cc1O | 0.0496
COC(=O)Nc1c(-c2ccccc2)nc2ccccn12 | -0.126
CCOC(=O)CNS(=O)(=O)c1ccc(C(=O)O)cc1 | 0.207
COc1ccc(NCC(=O)Nc2ccccc2C#N)cc1Cl | -0.204
CCOC(=O)c1ccc(NC(=O)CSc2nnc(COc3ccccc3)n2C)cc1 | -0.177
Cc1snc2sc(C(=O)c3ccc(Br)cc3)c(N)c12 | -0.378
CCCC(=O)OCCNc1cc(SCCC(=O)OC)c2nonc2c1[N+](=O)[O-] | -0.658
CCCc1cc(-c2n[nH]c(=S)n2C(C)c2ccccc2)cs1 (stereo not given) | 10.9 (active)

SMILES | z-score
O=C(NCc1cccs1)C1CCN(S(=O)(=O)c2cccs2)CC1 | -0.232
Cc1ccc(N/C(SCc2ccccc2C)=C(/C#N)C(=O)NCc2ccco2)cc1C | -0.331
Cc1nnc(SCC(=O)N2CC(=O)Nc3ccccc32)n1Cc1ccccc1 | -0.151
CCOc1ccccc1CNC(=O)CCNC(=O)Cn1ccc2ccccc2c1=O | 0.269
CCNC(=S)NNC(=O)c1cc(-c2cccc(C)c2)nc2ccccc12 | 0.214
N#CC1(C#N)C2=C(CCCC2)NC(c2ccccc2)C1(C#N)C#N (stereo not given) | -0.0942
CCOC(=O)c1ccc(NC(=O)C2=C(C)Nc3nc(CCCO)nn3C2c2cccc(C)c2)cc1 (stereo not given) | 0.0656
CC(C)CCn1c(Oc2ccc(Cl)cc2)nc2c1c(=O)n(C)c(=O)n2C | -0.037
O=C(CSc1nc2c(sc3ccccc32)c(=O)n1CCO)NCC1CCCO1 (stereo not given) | 0.0816
Cc1cc(C)cc(C(=O)N2CCCCCC2)c1 | 0.076
CC1CCN(CCCNC(=O)c2ccc3c(=O)n(CCc4ccccc4)c(=O)[nH]c3c2)CC1 | 4.09 (active)
Cc1noc(C)c1C(=O)N1CCN(CCc2ccccc2)CC1 | -0.189
Cc1cccc(C)c1NC1=NC(=S)N(c2ccccc2)C12CCOC(C)(C)C2 (stereo not given) | 0.847
CCCOc1ccc(C2=NNC(c3cccs3)=Nc3ccc(OC)cc32)cc1 | -0.471
COCCNC(=O)CCCCCn1c(=S)[nH]c2ccccc2c1=O | 1.77
COCCCNC(=O)C(C#N)c1nc2ccccc2nc1N1CCCC1 (stereo not given) | -0.459
CC(O)CN(C)CC/C=C1/c2ccccc2CSc2ccccc21 (stereo not given) | 0.694
CCOC(=O)c1sc(NC(=O)COC(=O)c2ccco2)nc1C | 0.0458
Cc1ccc(/C=N/n2c(-c3cccnc3)n[nH]c2=S)s1 | -0.311
COc1ccc(N(CC(=O)NCc2cccc(OC)c2)S(=O)(=O)c2c(C)noc2C)cc1 | -0.199
COC(=O)c1oc2ccc(Br)cc2c1NC(=O)CN1CCN(C)CC1 | 2.22
O=C(Nc1ccccc1)Nc1ccccn1 | 0.139

SMILES | z-score
CSc1ccc(N2CCN(CCCNC(=O)Nc3ccccc3F)CC2)cc1 | 0.699
CC(OC(=O)c1nsc(Cl)c1Cl)C(=O)NC(C)(C)C (stereo not given) | 0.181
Cc1ccc2occ(-c3nn[nH]n3)c(=O)c2c1 | 0.366
O=C(NC(=S)NCCc1ccccc1)c1ccccc1 | 1.9
CSc1ccccc1NC(=O)c1ccoc1C | -0.082
CCOP(=O)(O)c1ccccc1OCCCCCOc1ccccc1P(=O)(O)OCC | -0.285
CCOC(=O)CC1=CSC2=NS(=O)(=O)CCN12 | -0.784
O=C(Nc1ccccc1)N1CCN(c2ccc(F)cc2)CC1 | 0.147
Cc1cc(Nc2ccc3c(c2)OCCO3)c2ccccc2n1 | 0.143
COc1ccc(Cl)cc1C(=O)CSc1nnnn1C1CCCCC1 | -0.333
COc1ccc(-c2nnc(SC(C)C(=O)NNC(=O)c3ccc(C)cc3)o2)cc1 (stereo not given) | 2.1
CS(=O)(=O)N1CCC(C(=O)NCc2ccco2)CC1 | 0.432
CC(C)CCn1c(CN2CCN(Cc3ccccc3)CC2)nc2c1c(=O)[nH]c(=O)n2C | 5.8 (active)
COc1ccc(C(=O)NN=C(Cc2ccccc2)Cc2ccccc2)cc1OC | -0.165
CCOC(=O)c1c(C)nc2sc(C(N)=O)c(N)c2c1-c1ccccc1 | -1.25
COc1ccc(C(=O)CSc2ccc(-c3ccccc3)nn2)cc1 | -0.139
Cc1n[nH]c(C)c1SCC(=O)Nc1ccc(F)cc1 | 0.159
COc1ccc(NC(=O)C(=O)N/N=C/c2cc(C)n(-c3cccc(Cl)c3Cl)c2C)c(OC)c1 | -0.134
CCn1nnc(NC(=O)COc2ccc(C3CCCCC3)cc2)n1 | 2.13
Cc1onc(-c2ccccc2Cl)c1C(=O)NCc1ccccc1 | 0.341
COC(=O)Nc1ccc(OCc2ccccc2)cc1 | 0.466
Cc1ccc2nc(NC(=O)CSc3nc4ccccc4o3)sc2c1 | 0.182

SMILES | z-score
CCc1ccc2c(c1)C1(NN=C(c3ccccc3)S1)C(=O)N2 (stereo not given) | 0.104
CCOc1ccc2nc(SC3CC(=O)N(c4ccc(C)cc4)C3=O)sc2c1 (stereo not given) | 0.0229
COc1ccccc1N1CCN(C(CNC(=O)c2ccc3c(c2)OCO3)c2cccnc2)CC1 (stereo not given) | 0.0309
O=C(CN1C(=O)/C(=C\c2cccc(F)c2)Oc2ccccc21)N1CCN(c2ccccn2)CC1 | 0.117
Cc1ccc2c(c1)c1c(n2CC(O)CNC(C)(C)C)CCCC1 (stereo not given) | 2.4
COc1cc2cc(C(N)=O)c(N)nc2cc1OC | -0.0702
CCn1cnc2sc(C(=O)N3CCN(Cc4ccc5c(c4)OCO5)CC3)c(C)c2c1=O | 2.58
Clc1ccc(Oc2cnc3ccccc3n2)cc1 | -0.22
COc1ccc(NC(=S)NNC(=O)c2ccccc2OC(F)F)cc1 | 0.204
CC(C)CNC(=S)NC(=O)c1ccccc1Cl | 8.99 (active)
CCc1ccc2oc(-c3cc(N=Cc4cccc(OC)c4O)ccc3O)nc2c1 | -0.649
Cc1ccc(-c2cc(-c3n[nH]c(=S)o3)c3ccccc3n2)cc1 | 8.6 (active)
Cc1cc(NC(=O)c2cnccn2)no1 | -0.0463
COc1ccc(S(=O)(=O)NCCC(=O)NC2CCCCCCC2)cc1 | 3.82 (active)
CCOC(=O)c1sc(C)c(C(=O)NC2CCCCC2)c1N | 3.33 (active)
O=C(NC1CCCCC1)N(C1=NCCCCC1)c1ccc(Br)cc1 | -0.204
CCc1ccc2c(c1)C(=O)c1ccccc1C2=O | -0.389
O=C(COc1ccc(S(=O)(=O)NC2CCCCC2)cc1Cl)Nc1ccc2c(c1)OCO2 | 0.2
CCCCCCCCCn1c2c(c(=N)c3c1CCC3)CCC2 | 4.64 (active)
Cc1onc(-c2ccccc2)c1C(=O)Nc1nc2c(s1)CCCC2 | 0.165
Cc1ccc(NC(=O)C2CCCN2S(=O)(=O)c2cccc3cccnc23)cc1F (stereo not given) | 2.9
O=C(NC(=S)NCCN1CCOCC1)c1ccc(Cl)cc1Cl | 0.241

SMILES | z-score
CCC1CCCCN1C(=O)CSc1nnc(-c2ccco2)o1 (stereo not given) | 11.1 (active)
CC(C)CNC(=S)NC(=O)c1ccc(F)cc1 | 7.84 (active)
O/N=C/c1cc(Br)ccc1OCc1ccc(F)cc1 | -0.142
COCCCNC(=O)Cn1ncc2ccsc2c1=O | -0.327
COc1ccc(CN2C(=O)c3ccccc3C(/C=N\OCc3ccc(C)cc3)C2=O)cc1 (stereo not given) | 2.42
CCc1ccc(NC(=S)NNC(=O)c2ccccc2OC(F)F)cc1 | 3.63 (active)
Cc1ccc(-n2c(C)nnc2SCC(=O)N2CCc3ccccc3C2)cc1 | -0.994
CCC1CCCCN1C(=O)c1cc2cc(Br)ccc2oc1=O (stereo not given) | 7.8 (active)
Cc1cccc(-n2c(C)nc3sccc3c2=O)c1 | 1.99
COC(=O)c1cc(=O)nc2sccn12 | -0.417
CCOc1ccc2ccccc2c1/C=N/NC(=O)CNC(=O)Cc1ccccc1 | -0.191
Cc1cc(C(=O)N2CCC(Cc3ccccc3)CC2)ccc1[N+](=O)[O-] | -0.573
CNC(=O)CCSc1ccc(C)cc1 | 1.02
CN(C)CCC1Sc2ccccc2Oc2ccccc21 (stereo not given) | 1.77
CC(C)COc1ccc(Cc2cnc(N)nc2N)cc1 | 7.02 (active)
Cc1ccccc1NC(=O)CNc1ccc(Cl)c(C(F)(F)F)c1 | -0.365
Cc1cc(C)c2nc(SCC(=O)NCCN3C(=O)CSC3=O)cc(C)c2c1 | -0.238
S=C(N/N=C/c1ccccc1Cl)Nc1ccccc1 | 6.51 (active)
Cc1nn2c(-n3ccnc3C)c3c(nc2c1-c1ccccc1)CCC3 | -0.311
O=C(Oc1ccc(Br)cc1C(=S)N1CCCCC1)c1cc([N+](=O)[O-])cc([N+](=O)[O-])c1 | 0.762
O=C(COc1ccccc1)Nc1nnc(-c2ccccc2)o1 | -0.421
COc1ccc2nc(SCC(=O)O)nc(C)c2c1 | -0.216
